We go through 22 molecules from PubChem BioAssay (Tox21).

Values without a mark were called inactive. Inconclusive results are not listed. Calls of active or inactive are those of the source. Unless noted, calls follow the shape of the dose curve; as a rule, active = well fitted curve in the direction sought with a large enough effect in the repeat runs; inconclusive = weak or mixed curves; inactive = no such curve, though single readings can be large; an effect the other way counts as inactive or inconclusive.

The nature of assay [1]: qHTS assay for small molecules that induce genotoxicity in human embryonic kidney cells expressing luciferase-tagged ATAD5 (AID 651632). Also: nearly all actives have a fitted effect of over 15% in size. Also: potency is read from the fitted curve at half-maximal effect. In outline: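 Reporter cells (HEK293T) express luciferase-tagged ATAD5, a protein that accumulates after DNA damage. Treat 16 hr at 37C/5% CO2, add Amplite, wait 30 min at RT, and read luminescence.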
(Quantitative high-throughput screening tests each substance at several concentrations.)

Assay [2] in a line: qHTS assay for small molecule agonists of the p53 signaling pathway - cell viability (AID 651633; calls by dose curve;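 also: p53RE-bla HCT reporter cells with a stable beta-lactamase p53 reporter; series mostly up to about 83 µM; nearly all actives have a fitted effect of over 30% in size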). Put shortly:
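Viability counter-read: CellTiter-Glo luminescence (30 min, room temperature) in the same p53RE-bla plates. These plates had been exposed to compounds for 16 h at 37 C.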

Assay [3] can be described thus: qHTS assay for small molecules that induce genotoxicity in human embryonic kidney cells expressing luciferase-tagged ATAD5 - cell viability (AID 651634; calls by dose curve; also: nearly all actives have a fitted effect of over 25% in size; also: potency is read from the fitted curve at half-maximal effect). In outline: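 Seeding of 2,000 HEK293T ATAD5-luciferase cells per well preceded pin-tool compound transfer. Plates sat 15.5 hr at 37C under 5% CO2, then fluorescence was read after 30 min with CellTiter-Fluor.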

The nature of assay [4]: qHTS assay to test for compound auto fluorescence at 590 nm (red) in HepG2 cells (AID 720674). Put shortly:
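We screened compounds on adherent HepG2 cells, incubating them for an hour at 37 C in 5% CO2 before reading emission at 590 nm under 540 nm excitation; values reflect equivalence to Rose Bengal sodium fluorescence.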

Assay [5] is described as follows: qHTS assay to test for compound auto fluorescence at 535 nm (green) in HepG2 cells (AID 720675).
The nature of assay [6]: qHTS assay to test for compound auto fluorescence at 460 nm (blue) in HEK293 cells (AID 720678). Put shortly: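 Triamterene serves as the blue fluorophore standard. Compound signal at 405/460 nm is read in HEK293 wells (2,000 cells, 10% dialyzed FBS) after overnight treatment at 37C.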
Assay [7] in a line: qHTS assay to test for compound auto fluorescence at 590 nm (red) in HEK293 cells (AID 720679). Put shortly:
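We plated HEK293 cells in 10% dialyzed FBS medium, let them adhere for 4-5 hr, then added 23 nL compound. Overnight at 37C and 5% CO2 preceded fluorescence measurement at 540/590nm.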

Assay [8] in a line: qHTS assay for small molecule disruptors of the mitochondrial membrane potential - cell viability (AID 720634; calls by dose curve;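 also: human HepG2 liver cancer cells; series mostly up to about 83 µM; nearly all actives have a fitted effect of over 20% in size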). In outline:
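Measuring cytotoxicity alongside mitochondrial potential, the screen quantified ATP by luminescence in HepG2 cells after 1 hr compound incubation and a 30 min room-temperature CellTiter-Glo step.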

A short description of assay [9]: qHTS assay for small molecule disruptors of the mitochondrial membrane potential (AID 720635). Also: potency is read from the fitted curve at half-maximal effect. Put shortly:
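Mitochondrial membrane potential tracked with Mito-MPS dye, red aggregates (ex 540/em 590 nm) against green monomers (ex 490/em 535 nm). Compound treatment 1 hr at 37C, dye 30 min in HepG2.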
% is scaled to controls: 0 for no effect and ±100 for the full control effect.

Regarding `Nc1ccn([C@@H]2O[C@H](CO)[C@@H](O)C2O)c(=O)n1` (stereo partly drawn), the Potency result in assay [1], in [2] and in assay [3] was “inactive” in each case. Moreover, the call in [4], in assay [5], in assay [6] and in assay [7] was inactive.

With `NCCCC(N)(C(=O)O)C(F)F` (stereo not drawn), the Potency entry in [1] and in assay [3] was “inactive” in each case. Besides, the result in [8], in assay [4], in assay [5], in assay [6] and in assay [7] was inactive.

Turning to `CCCCN(CCC(=O)OCC)C(C)=O`, the Potency result in assay [1] and in assay [3] was “inactive” in each case. Moreover, the molecule was classed as inactive in assay [8], in [5], in assay [6] and in [7].

For `O=C(c1ccccc1O)c1ccccc1O`, the Potency result in assay [1] and in [3] was “inactive” throughout. The outcome in assay [8], in assay [4], in [5], in assay [6] and in assay [7] was inactive. For the same molecule, the Potency in assay [9] was 12.1 µM (active).

Turning to `CCOCC(C)O` (stereo not drawn), the Potency entry in [1] and in assay [3] was “inactive” each time. The molecule was called inactive in assay [8], in assay [5], in assay [6] and in [7].

Consider `CCCCCCCCCCOc1cc2c(=O)c(C(=O)OCC)c[nH]c2cc1OCC`, for which the Potency result in [1], in [2] and in assay [3] was “inactive” throughout. For the same molecule, the outcome in assay [8], in assay [5], in [6] and in [7] was inactive.

Take `Cc1ccccc1N=C(N)N=C(N)N`: the Potency entry in assay [1], in assay [2] and in [3] was “inactive” throughout. For the same molecule, the molecule was classed as inactive in [8], in [5], in assay [6] and in assay [7].

On to `CC(=O)OCC(=O)[C@@]1(O)[C@H](C)C[C@H]2[C@@H]3CCC4=CC(=O)C=C[C@]4(C)[C@@]3(F)[C@@H](O)C[C@@]21C`, for which the Potency entry in [1], in assay [2] and in assay [3] was “inactive” throughout. The result in assay [4], in [5], in assay [6] and in assay [7] was inactive.

Take `CN1C(C)(C)CC(O)CC1(C)C`: the Potency result in assay [1], in assay [2] and in assay [3] was “inactive” each time. Besides, the call in assay [4], in [5], in assay [6] and in assay [7] was inactive.

As to `Nc1ccn([C@@H]2O[C@H](CO)[C@@H](O)[C@@H]2O)c(=O)n1`, the Potency result in assay [1], in [2] and in assay [3] was “inactive” in each case. In addition, the call in assay [5], in assay [6] and in [7] was inactive.

For the molecule `C[C@H]1[C@H](NC(=O)/C(=N/OC(C)(C)C(=O)O)c2csc(N)n2)C(=O)N1S(=O)(=O)O` (stereo in doubt), the Potency entry in assay [2], in assay [3] and in assay [9] was “inactive” throughout. In assay [4], the fluorescence, relative to Rose Bengal is -0.264% [at 18.6 µM]. In addition, the fluorescence, % of fluorescein control in assay [5] is -0.201% [at 18.6 µM]. Also, in assay [6], the fluorescence, % of triamterene is 0.218% [at 18.6 µM]. Further, in assay [7], the fluorescence, % of fluorescent control was 0.181% [at 18.6 µM].

On to `CC1=NN(c2cccc(S(=O)(=O)O)c2)C(=O)C1`, for which the Potency entry in assay [1] and in assay [3] was “inactive” throughout. In addition, the result in [8], in assay [4], in assay [5], in assay [6] and in [7] was inactive.

For `Nc1c2c(nc3c1CCC3)CCCC2`, the Potency entry in assay [1], in assay [2], in assay [3] and in assay [9] was “inactive” throughout. For the same molecule, the molecule was classed as inactive in assay [5], in assay [6] and in [7].

Take `CCN[C@H]1C[C@H](C)S(=O)(=O)c2sc(S(N)(=O)=O)cc21`: the Potency entry in [1] and in assay [3] was “inactive” in each case. Also, the outcome in assay [8], in [4], in [5], in assay [6] and in assay [7] was inactive.

As for `CCOC(=O)OC(C)OC1=C(C(=O)Nc2ccccn2)N(C)S(=O)(=O)c2ccccc21` (stereo not drawn), in assay [1], the Potency was 3.35 µM (active). Besides, the Potency entry in [3] is “inactive”. In addition, the result in assay [8], in [4], in assay [5], in assay [6] and in assay [7] was inactive.

`CCCCc1ccc2c(n1)[C@@H](c1ccc(OC)cc1C[C@H](C)C(=O)O)[C@H](C(=O)O)[C@H]2c1ccc2c(c1)OCO2`: the Potency entry in assay [1], in assay [2] and in assay [3] was “inactive” each time. In addition, the outcome in assay [4], in [5], in [6] and in assay [7] was inactive.

Take `C=CCCC(=O)O`: the Potency entry in assay [1], in assay [2], in assay [3] and in assay [9] was “inactive” throughout. For the same molecule, the outcome in assay [4], in assay [5], in [6] and in [7] was inactive.

For the molecule `[Ca+2]`, the Potency result in assay [1] and in assay [3] was “inactive” throughout. Besides, the molecule was called inactive in [8], in [4], in assay [5], in [6] and in assay [7].

As to `COc1cccc(OC)c1C(=O)N[C@@H]1C(=O)N2[C@@H]1SC(C)(C)[C@@H]2C(=O)O`, the Potency entry in [1] and in [3] was “inactive” in each case. Also, the molecule was called inactive in assay [8], in [4], in assay [5], in assay [6] and in assay [7].

For the molecule `Cc1ncc([C@@H](CCCCCCc2ccc3c(n2)NCCC3)CC(=O)O)cn1`, the Potency entry in assay [1] and in assay [2] was “inactive” each time. Further, the Potency in assay [3] is 0.0273 µM (active). Moreover, the call in assay [4], in [5], in assay [6] and in [7] was inactive.

With `COc1c(N2CCNC(C)C2)c(F)cc2c(=O)c(C(=O)O)cn(C3CC3)c12` (stereo not drawn), the Potency result in [1], in [3] and in assay [9] was “inactive” each time. The molecule was classed as inactive in assay [8], in [5], in assay [6] and in [7].

As to `NC(N)=NCCN1CCCCCCC1`, the Potency entry in [1] and in assay [3] was “inactive” throughout. In addition, the molecule was classed as inactive in assay [8]. For the same molecule, in assay [4], the fluorescence, relative to Rose Bengal was 0.248% [at 18.6 µM]. The fluorescence, % of fluorescein control in [5] was 0.0444% [at 18.6 µM]. Also, the fluorescence, % of triamterene in assay [6] was -0.176% [at 18.6 µM]. Moreover, the fluorescence, % of fluorescent control in [7] was -0.493% [at 18.6 µM].
